# Screening results as filed in PubChem.
# The entries come from a sample that favours hits as a whole.
# TDP1 cell noCPT: qHTS for Inhibitors of human tyrosyl-DNA phosphodiesterase 1 (TDP1): qHTS in cells in absence of CPT; Potency, µM (highest dose often 46.2 µM), inactives show at the top dose activity change, negative = growth inhibition, most hits filed as inhibitors; actives 15% (n = 420,000); DT40 Tdp1-/- hTDP1 cells, no CPT, ATP luminescence, 48 h; note: potency is the fitted concentration of half-maximal effect; nearly all actives have a fitted effect of over 55% in size
#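 DT40 Tdp1-/-;hTDP1 cells, no CPT (DMSO vehicle only), 400 cells/well; compounds pin-transferred; ≥48 hr, 37 °C; CellTiter-Glo 30 min RT dark, luminescence read.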
# IL-1B inflam inh: blocks inflammasome-driven IL-1 beta release; AID 743279; THP-1 LPS/ATP IL-1B secretion, AlphaLISA, 16 h; stronger effect = lower value; actives 4.7% (n = 360,000); activity change, % at 57.5 µM; in the data active = activity change below about -50%; inconclusive = mostly about -30% to -49%
#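 THP-1 cells pretreated 1 hr with compounds (up to 57.5 uM final), then stimulated with LPS (250 ng/mL final) plus ATP (1.25 mM final); secreted IL-1B measured by AlphaLISA after 16 hr, decreased signal indicating inhibition.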
# 12-LOX inh: blocks human arachidonate 12S-lipoxygenase. P18054. purified 12hLO, xylenol orange hydroperoxide absorbance. Potency, µM (titrated, usually from 108 µM), without a hit: at the top dose activity change, negative = inhibition, usual class: inhibitors. actives 1.1% (n = 580,000). AID 1671190; note: potency is the fitted concentration of half-maximal effect
# Target sequence (P18054 whole entry, looked up): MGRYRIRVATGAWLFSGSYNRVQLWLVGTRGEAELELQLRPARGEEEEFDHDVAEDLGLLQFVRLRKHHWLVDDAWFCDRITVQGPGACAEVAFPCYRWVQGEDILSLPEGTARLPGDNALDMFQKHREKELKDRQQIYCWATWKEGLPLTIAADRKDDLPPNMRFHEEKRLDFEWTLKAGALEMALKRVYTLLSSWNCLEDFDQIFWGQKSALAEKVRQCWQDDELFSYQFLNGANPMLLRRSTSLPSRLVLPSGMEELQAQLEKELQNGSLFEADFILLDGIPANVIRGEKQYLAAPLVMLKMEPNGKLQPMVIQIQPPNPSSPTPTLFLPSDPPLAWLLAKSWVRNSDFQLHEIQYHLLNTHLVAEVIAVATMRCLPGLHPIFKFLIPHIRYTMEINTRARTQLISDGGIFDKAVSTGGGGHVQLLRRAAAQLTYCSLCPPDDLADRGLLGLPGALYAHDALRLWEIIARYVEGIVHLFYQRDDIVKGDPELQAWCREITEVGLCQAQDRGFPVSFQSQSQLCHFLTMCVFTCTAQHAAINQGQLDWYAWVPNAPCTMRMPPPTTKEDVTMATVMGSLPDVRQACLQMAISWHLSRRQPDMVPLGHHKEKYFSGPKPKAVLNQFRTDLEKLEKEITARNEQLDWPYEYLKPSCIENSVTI
#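 Purified human 12hLO (150 nM final) in 25 mM Hepes, 0.01% Triton X-100, pH 7.0 was preincubated 15 min at room temperature with compound. Then 40 uM arachidonic acid was added, 30 min. Hydroperoxide was read by Fe-XO absorbance ratio 573/405 nm.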
# HT1080NT lethal: kills 2HG-producing HT-1080-NT fibrosarcoma cells; HT-1080-NT fibrosarcoma viability, CellTiter-Glo ATP luminescence, 48 h; Potency, µM (series often up to 46.1 µM), inactives show at the highest dose activity, negative = less viability, actives largely listed as cytotoxic; actives 1.6% (n = 360,000);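 note: NT is the 2HG producing partner of a matched IDH1 knockdown line; potency is the fitted concentration of half-maximal effect; 0% = DMSO-treated cells and -100% = media-only wells without cells; nearly all actives have a fitted effect of over 55% in size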
#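 Toxicity toward the 2HG-producing NT line was scored as %Activity, normalised to DMSO and no-cell wells, from CellTiter-Glo luminescence after 48 hours' treatment.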
# HT1080 IDH1KD tx: toxicity to HT-1080 IDH1 knockdown cells (counter line); HT-1080 IDH1 knockdown viability, ATP luminescence, 48 h; Potency, µM (doses to about 46.1 µM), inactives show at the top dose activity, negative = toxicity, actives largely listed as cytotoxic; actives 2% (n = 360,000); AID 686971;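 note: potency is the fitted concentration of half-maximal effect; 0% = DMSO wells and -100% = cell-free medium wells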
#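 % activity derives from luminescence (CellTiter-Glo), normalised to DMSO and no-cell wells. HT-1080-IDH1KD cells, 750/well, had 48 h compound exposure at 37 °C.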
# DT40 TDP1 CPT: DT40-hTDP1 cell growth loss with CPT; actives 12% (n = 420,000); chicken DT40 Tdp1-/-;hTDP1 cells + 20 nM CPT, ATP luminescence, 48 h; Potency, µM (titrated, usually from 46.2 µM), for the others: at the highest dose activity change, negative = growth inhibition, actives largely listed as inhibitors; AID 686979; note: potency is the fitted concentration of half-maximal effect; nearly all actives have a fitted effect of over 55% in size
#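 Chicken DT40 Tdp1-/- cells stably complemented with human TDP1 were seeded at 400 cells/well in medium containing 20 nM camptothecin, exposed to pin-transferred compounds, and grown at 37 °C for at least 48 hr. Viability was read as ATP luminescence.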
# An asterisk follows results filed as active; i = inactive; ? = inconclusive; . = no result shown; ! = not confirmed by another sample; [ ] = another dose, or the depositor's remark. Unless noted, calls come from the whole dose curve; as a rule, active = well fitted curve in the direction sought with a large enough effect; inconclusive = small, poorly fitted or top-dose-only effect, or another doubt; inactive = no such curve, though single readings can be large; an effect the other way counts as inactive or inconclusive. Unless noted, % is set by controls: 0 for no effect and ±100 for the full control effect.
SMILES,TDP1 cell noCPT,IL-1B inflam inh,12-LOX inh,HT1080NT lethal,HT1080 IDH1KD tx,DT40 TDP1 CPT
COc1cccc(NC(=O)C2(C)CCN2Cc2ccc(OC(C)C)cc2)c1 (configuration not stated),?,0,1%,9%,5%,?
Cc1nc(-c2c3n(c(=O)n(CC(=O)Nc4ccc(F)cc4)c2=O)CCCCC3)no1,.,.,-2%,.,.,.
CCOC(=O)c1cc2sccc2n1CC(=O)OC(C)C,-5%,5,2%,7%,-6%,-8%
COCCNC(=O)C1(C)CCCN(CCSc2ccccc2)C1 (configuration not stated),13µM*,12,?,9%,?,?
COc1ccc2ccc(OCc3nc(C(=O)N4CCNC(=O)C4C)co3)cc2c1 (configuration not stated),.,.,29%,.,.,.
COc1ccccc1NS(=O)(=O)c1cccc(C(=O)NC2CCN(Cc3ccccc3)CC2)c1,23µM*,?,.,?,-7%,?
CCOc1ccccc1CN(CCc1ccc2c(c1)OCO2)Cc1ccccn1,16µM*,-10,0%,-25%,?,?
O=S(=O)(c1c(F)cccc1F)N1CCN(Cc2c(O)ccc3ccccc23)CC1,6%,0,13µM*,-7%,-6%,0%
O=C(NC1C[C@H]2CC[C@@H](C1)N2C(=O)c1ccn[nH]1)c1ccncc1 (some centres not stated),.,.,3%,.,.,.
Cc1ccc(Cl)cc1NC(=O)NCCN1CCCCC1,-16%,-10,-23%,-2%,-1%,25%
CNC(=O)[C@H]1C[C@H](Oc2cccnc2)CN1C(=O)Nc1cccc(C)c1,.,.,-4%,.,.,.
Clc1ccc(CNc2ccccc2NCc2ccc(Cl)nc2)cn1,?,-19,72%,-16%,-2%,16µM*
CN(CC(=O)NC(=O)NCc1ccccc1)CC(=O)Nc1ccc(Cl)c(Cl)c1,?,-8,186%,-26%,?,26µM*
COc1ccc(-c2c(-c3ccsc3)oc3ccc(N4CCOCC4)cc23)cn1,16µM*,-11,-10%,0%,4%,?
Cc1ccc(N/C(N)=N/c2nc3c(c(=O)[nH]2)CCCC3)c(C)c1,12µM*,-20,20%,2%,5%,13µM*
O=C(c1ccc(Br)o1)N1CCCN(c2cc(-c3ccc(Cl)cc3)[nH]n2)CC1,.,.,3%,.,.,.
COc1ccccc1C(=O)Nc1cc(-c2ccc(C)cc2)no1,13µM*!,?,?,-10%,-9%,?
CCN(CC(=O)Nc1ccc(S(=O)(=O)N2CCOCC2)cc1)Cc1ccccc1,-28%,-17,4%,-4%,-2%,-28%
CCCCOC(=O)c1ccc(NC(=O)c2cc(=O)c3ccccc3o2)cc1,?,.,1%,.,.,?
Cc1cnc(NC(=O)c2csc(NC(C)C)n2)s1,.,.,4%,.,.,.
COc1ccc(N2CSC3=C(C#N)C(c4cc(OC)ccc4OC)CC(=O)N3C2)c(OC)c1 (configuration not stated),?,52,.,0%,1%,?
CCOC(=O)c1c(-c2cccs2)csc1NC(=O)CC(C)C,21µM*,-3,0%,5%,-7%,18µM*
Cc1cccc(NC(=O)c2ccc(Cl)c(S(=O)(=O)N3CCCC3)c2)n1,?,i,6%,-1%,-1%,-12%
CN(C)S(=O)(=O)Oc1ccsc1C(=O)Nc1cccc(Cl)c1,-24%,-20,0%,-6%,0%,3%
CCCCCn1c(N2CCN(c3ccccc3)CC2)nc2c1c(=O)[nH]c(=O)n2C,.,.,4%,.,.,.
SMILES,TDP1 cell noCPT,IL-1B inflam inh,12-LOX inh,HT1080NT lethal,HT1080 IDH1KD tx,DT40 TDP1 CPT
CCc1ccc(CNC(=O)C2CCN(C(=O)c3nnn4c3COC(c3ccc(C)cc3)C4)CC2)cc1 (configuration not stated),.,.,-6%,.,.,.
COc1ccc(-c2ccc(NS(=O)(=O)c3cccc([N+](=O)[O-])c3)cc2)nn1,?,-4,-28%,-7%,-3%,?
COc1ccc(CN2C(=O)C(C)Nc3ncnc(N4CCc5ccccc5C4)c32)cc1 (configuration not stated),4.6µM*,48,-18%,2.1µM*,2.3µM*,4.6µM*
O=C(CN1C(=O)NC2(CCCC2)C1=O)OCc1ccc(Cl)cc1Cl,-9%,1,-15%,4%,1%,-13%
COc1ccc(/C=C2\SC(=S)N(CCCC(=O)N3CCN(C)CC3)C2=O)cc1OC,-10%,15,-17%,3%,0%,-25%
CCNC(=O)C1CCCN(Cc2ccc(OCc3ccccc3)cc2)CC1 (configuration not stated),7.3µM*,-6,?,?,-4%,18µM*
Cc1ccc(NC(=O)c2ccccc2NS(=O)(=O)c2ccc(Cl)s2)cc1,15µM*,-4,?,21µM*,?,23µM*
COc1cccc(OC)c1C(=O)NC(=S)NCc1cccnc1,19%,7,272%,2%,9%,-5%
COC(=O)C1=CN(c2ccc(OC)cc2)C(N)=C(C#N)C1c1cccc2ccccc12 (configuration not stated),5.2µM*,16,?,?,?,5.8µM*
CCCN1C(=O)SC(CC(=O)Nc2ccc(C)cc2)C1=O (configuration not stated),?,-1,0%,12%,17%,18µM*
O=C(NCc1ccncc1)c1ccc(OCc2ccccc2)cc1,13µM*,-20,14%,-11%,0%,21µM*
Cc1nc2ccc(NC(=O)c3ccc(Cl)c(NC(=O)c4cccs4)c3)cc2s1,21µM*,37,6%,-15%,-18%,?
O=C(Nc1ccccc1Cl)N1CCN(Cc2ccc3c(c2)OCO3)CC1,-25%,-18,-12%,-9%,1%,-3%
CCc1nnc(NC(=O)c2nc(SCc3ccccc3F)ncc2Cl)s1,8%,.,-15%,.,.,-16%
Cc1ccc2nc(/C(C#N)=C\c3cc(C)n(-c4cccc([N+](=O)[O-])c4)c3C)[nH]c2c1,9.2µM*,?,-15%,-3%[9.24 µM],?,8.2µM*
